The text below walks through data of PMC7862700, “An all-to-all approach to the identification of sequence-specific readers for epigenetic DNA modifications on cytosine”.

What all share (test): DAPPL (digital affinity profiling via proximity ligation, sequencing); 10 mM Tris-HCl pH 7.5, 50 mM NaCl, 1 mM DTT, 4% glycerol, room temperature, 30 min; GST-TFs on glutathione beads, 16-mer random dsDNA library, 0.1% formaldehyde crosslink after washing; high values mean tight binding
Assay [1] concerns the target T1, FEV (Homo sapiens, UniProt Q99581 1-238).
T1 sequence: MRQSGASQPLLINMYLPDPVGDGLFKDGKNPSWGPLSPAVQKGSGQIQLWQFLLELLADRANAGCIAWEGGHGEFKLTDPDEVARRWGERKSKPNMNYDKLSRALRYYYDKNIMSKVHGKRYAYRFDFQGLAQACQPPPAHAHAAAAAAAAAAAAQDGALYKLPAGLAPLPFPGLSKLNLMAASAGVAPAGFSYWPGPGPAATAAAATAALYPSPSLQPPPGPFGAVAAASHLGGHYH
Conditions: protein: recombinant; tags: N-terminal GST; dsDNA, one strand shown. Summed up:
(§1)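 Binding signal is each hexamer's read frequency for a factor divided by its frequency in the tag-only sample. The factors were GST-fused human transcription factors from yeast, captured on glutathione beads, DNA-barcoded and pooled with that sample. Pools were incubated with 200 nmole of a random double-stranded 16-mer DNA library in Tris/NaCl/DTT/glycerol buffer at room temperature for 30 min, then washed, crosslinked with 0.1% formaldehyde, proximity-ligated with BsaI/T4 ligase (1 h, 37 °C), PCR-amplified and sequenced on an Illumina NextSeq500.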

In assay [2] the target is ETV5 (Homo sapiens, UniProt P41161 1-510). Conditions: protein: recombinant; tags: N-terminal GST; dsDNA, one strand shown. The method, boiled down:
as §1

Assay [3] addresses HSF1 (Homo sapiens, UniProt Q00613 1-529). The note with it: protein: recombinant; tags: N-terminal GST; chain copies: 3; dsDNA, one strand shown. The method, boiled down: as §1
The target in assay [4] is T2, SPIC (Homo sapiens, UniProt Q8N5J4 1-248).
T2 sequence: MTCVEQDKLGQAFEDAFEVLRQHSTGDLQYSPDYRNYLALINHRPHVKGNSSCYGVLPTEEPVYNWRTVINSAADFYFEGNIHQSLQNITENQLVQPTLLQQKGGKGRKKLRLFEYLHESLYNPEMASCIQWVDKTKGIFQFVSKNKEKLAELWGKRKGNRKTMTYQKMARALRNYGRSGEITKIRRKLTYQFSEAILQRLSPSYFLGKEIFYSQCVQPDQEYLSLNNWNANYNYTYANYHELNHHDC
Conditions: protein: recombinant; tags: N-terminal GST; dsDNA, one strand shown. Summed up: as §1

The target in assay [5] is ELF4 (Homo sapiens, UniProt Q99607 1-663). The note with it: protein: recombinant; tags: N-terminal GST; dsDNA, one strand shown. Summed up:
as §1

Assay [6] deals with T3, ELK4 (Homo sapiens, UniProt P28324-2 1-405).
T3 sequence: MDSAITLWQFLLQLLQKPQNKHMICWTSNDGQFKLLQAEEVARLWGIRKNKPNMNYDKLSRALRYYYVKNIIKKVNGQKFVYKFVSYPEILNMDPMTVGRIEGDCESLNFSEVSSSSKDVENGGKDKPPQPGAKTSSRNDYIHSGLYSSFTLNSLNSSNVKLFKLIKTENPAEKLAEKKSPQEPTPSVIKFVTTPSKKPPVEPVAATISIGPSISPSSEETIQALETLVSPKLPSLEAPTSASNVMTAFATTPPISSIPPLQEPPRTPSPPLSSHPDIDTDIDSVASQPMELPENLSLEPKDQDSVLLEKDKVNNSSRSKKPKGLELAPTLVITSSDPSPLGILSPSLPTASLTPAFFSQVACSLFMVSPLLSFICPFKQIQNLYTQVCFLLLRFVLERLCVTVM
The note with it: protein: recombinant; tags: N-terminal GST; dsDNA, one strand shown. Summed up: as §1

The target of assay [7] is T4, ETV2 (Homo sapiens, UniProt O00321 1-342).
T4 sequence: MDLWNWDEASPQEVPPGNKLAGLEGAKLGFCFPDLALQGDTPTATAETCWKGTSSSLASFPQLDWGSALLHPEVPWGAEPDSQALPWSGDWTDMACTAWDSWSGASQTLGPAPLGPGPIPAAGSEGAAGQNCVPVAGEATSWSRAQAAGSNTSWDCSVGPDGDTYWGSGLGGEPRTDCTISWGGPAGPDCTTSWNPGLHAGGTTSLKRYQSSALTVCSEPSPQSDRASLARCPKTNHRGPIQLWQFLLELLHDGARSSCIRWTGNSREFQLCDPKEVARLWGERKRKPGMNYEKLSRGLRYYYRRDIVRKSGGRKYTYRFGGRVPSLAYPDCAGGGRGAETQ
The note with it: protein: recombinant; tags: N-terminal GST; dsDNA, one strand shown. Summed up: as §1

Assay [8] concerns the target T5, ELF3 (Homo sapiens, UniProt P78545 1-371).
T5 sequence: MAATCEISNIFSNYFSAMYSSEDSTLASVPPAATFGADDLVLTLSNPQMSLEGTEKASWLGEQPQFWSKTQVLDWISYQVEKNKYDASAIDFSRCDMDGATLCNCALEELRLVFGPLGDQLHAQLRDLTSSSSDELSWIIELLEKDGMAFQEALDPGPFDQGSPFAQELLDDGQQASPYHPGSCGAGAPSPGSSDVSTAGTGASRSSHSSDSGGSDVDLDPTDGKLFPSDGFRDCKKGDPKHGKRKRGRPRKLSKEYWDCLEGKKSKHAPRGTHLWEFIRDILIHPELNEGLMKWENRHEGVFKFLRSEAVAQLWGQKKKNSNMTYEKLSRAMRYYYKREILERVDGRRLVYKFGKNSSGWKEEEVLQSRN
The note with it: protein: recombinant; tags: N-terminal GST; dsDNA, one strand shown. Summed up: as §1

Assay [9] deals with CRX (Homo sapiens, UniProt O43186 1-299). Conditions: protein: recombinant; tags: N-terminal GST; dsDNA, one strand shown. The method, boiled down:
as §1

Assay [10] addresses ETV1 (Homo sapiens, UniProt P50549 1-477). The note with it: protein: recombinant; tags: N-terminal GST; dsDNA, one strand shown. The method, boiled down:
as §1

Assay [11] has as its target T6, ERF (Homo sapiens, UniProt P50548 1-548).
T6 sequence: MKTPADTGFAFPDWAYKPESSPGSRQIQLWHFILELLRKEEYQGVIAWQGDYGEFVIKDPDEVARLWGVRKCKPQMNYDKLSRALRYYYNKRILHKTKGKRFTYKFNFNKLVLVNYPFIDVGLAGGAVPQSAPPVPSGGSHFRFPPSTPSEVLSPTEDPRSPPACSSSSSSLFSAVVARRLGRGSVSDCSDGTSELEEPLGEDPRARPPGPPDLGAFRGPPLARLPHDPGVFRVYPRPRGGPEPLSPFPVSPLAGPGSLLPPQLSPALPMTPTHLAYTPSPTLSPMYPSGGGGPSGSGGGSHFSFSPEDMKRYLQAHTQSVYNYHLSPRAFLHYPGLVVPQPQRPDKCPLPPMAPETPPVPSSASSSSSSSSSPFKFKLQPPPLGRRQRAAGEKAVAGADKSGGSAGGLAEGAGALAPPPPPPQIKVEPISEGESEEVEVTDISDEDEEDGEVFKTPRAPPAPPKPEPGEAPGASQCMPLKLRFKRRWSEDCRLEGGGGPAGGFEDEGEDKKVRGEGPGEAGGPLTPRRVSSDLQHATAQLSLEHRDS
The note with it: protein: recombinant; tags: N-terminal GST; dsDNA, one strand shown. The method, boiled down:
as §1

Assay [12] addresses T7, ETV3L (Homo sapiens, UniProt Q6ZN32 1-361).
T7 sequence: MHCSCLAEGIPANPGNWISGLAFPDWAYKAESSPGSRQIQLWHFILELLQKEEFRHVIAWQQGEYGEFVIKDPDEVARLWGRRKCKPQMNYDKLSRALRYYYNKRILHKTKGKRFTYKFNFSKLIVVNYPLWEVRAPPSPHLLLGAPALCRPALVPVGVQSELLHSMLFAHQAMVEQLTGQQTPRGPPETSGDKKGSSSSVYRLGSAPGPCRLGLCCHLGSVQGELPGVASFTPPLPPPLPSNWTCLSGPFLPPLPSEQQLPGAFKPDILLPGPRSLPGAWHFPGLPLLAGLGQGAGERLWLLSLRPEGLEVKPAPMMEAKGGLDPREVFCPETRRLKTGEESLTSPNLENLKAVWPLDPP
The note with it: protein: recombinant; tags: N-terminal GST; dsDNA, one strand shown. The method, boiled down: as §1

The target of assay [13] is T8, ETS2 (Homo sapiens, UniProt P15036 1-469).
T8 sequence: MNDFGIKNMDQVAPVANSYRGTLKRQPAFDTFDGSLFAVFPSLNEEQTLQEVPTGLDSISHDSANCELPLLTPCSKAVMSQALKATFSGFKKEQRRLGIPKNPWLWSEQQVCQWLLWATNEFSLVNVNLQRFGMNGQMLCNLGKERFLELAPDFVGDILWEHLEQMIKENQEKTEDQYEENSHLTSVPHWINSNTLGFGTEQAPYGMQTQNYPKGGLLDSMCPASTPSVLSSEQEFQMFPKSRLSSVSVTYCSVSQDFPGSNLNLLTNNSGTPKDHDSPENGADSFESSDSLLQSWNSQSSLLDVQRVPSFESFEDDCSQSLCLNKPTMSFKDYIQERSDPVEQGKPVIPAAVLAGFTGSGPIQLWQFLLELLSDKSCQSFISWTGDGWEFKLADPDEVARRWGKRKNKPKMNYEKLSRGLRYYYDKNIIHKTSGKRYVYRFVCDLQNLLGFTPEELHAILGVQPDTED
Conditions: protein: recombinant; tags: N-terminal GST; dsDNA, one strand shown. The method, boiled down:
as §1

The target of assay [14] is T9, SPDEF (Homo sapiens, UniProt O95238 1-335).
T9 sequence: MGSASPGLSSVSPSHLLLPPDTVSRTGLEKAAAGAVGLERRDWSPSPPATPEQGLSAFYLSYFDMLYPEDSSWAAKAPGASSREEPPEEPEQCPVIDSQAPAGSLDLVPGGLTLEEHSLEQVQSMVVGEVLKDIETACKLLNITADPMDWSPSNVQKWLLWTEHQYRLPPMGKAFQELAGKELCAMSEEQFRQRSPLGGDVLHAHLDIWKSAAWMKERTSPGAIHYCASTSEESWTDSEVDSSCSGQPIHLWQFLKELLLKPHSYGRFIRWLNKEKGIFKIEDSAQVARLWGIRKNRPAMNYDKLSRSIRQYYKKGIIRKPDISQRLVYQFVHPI
The note with it: protein: recombinant; tags: N-terminal GST; dsDNA, one strand shown. The method, boiled down: as §1

Assay [15] has as its target T10, ETV7 (Homo sapiens, UniProt Q9Y603 1-341).
T10 sequence: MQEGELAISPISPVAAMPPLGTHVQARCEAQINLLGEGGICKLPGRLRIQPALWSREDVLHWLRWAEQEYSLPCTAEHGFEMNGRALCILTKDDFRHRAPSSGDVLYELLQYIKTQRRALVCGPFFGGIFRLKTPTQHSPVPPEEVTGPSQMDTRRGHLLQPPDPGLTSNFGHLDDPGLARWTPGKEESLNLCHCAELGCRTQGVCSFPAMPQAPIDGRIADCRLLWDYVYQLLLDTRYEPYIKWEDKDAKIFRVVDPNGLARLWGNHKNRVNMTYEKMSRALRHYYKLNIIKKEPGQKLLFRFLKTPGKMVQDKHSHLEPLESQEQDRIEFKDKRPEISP
The note with it: protein: recombinant; tags: N-terminal GST; dsDNA, one strand shown. Summed up: as §1

The target of assay [16] is T11, ELF5 (Homo sapiens, UniProt Q9UKW6-2 1-255).
T11 sequence: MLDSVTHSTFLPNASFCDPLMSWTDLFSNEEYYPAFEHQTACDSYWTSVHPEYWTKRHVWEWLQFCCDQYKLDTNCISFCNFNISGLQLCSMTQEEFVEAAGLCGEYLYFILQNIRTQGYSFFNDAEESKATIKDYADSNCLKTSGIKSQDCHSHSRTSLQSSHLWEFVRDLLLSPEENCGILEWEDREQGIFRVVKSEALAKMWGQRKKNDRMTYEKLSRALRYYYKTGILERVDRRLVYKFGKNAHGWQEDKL
The note with it: protein: recombinant; tags: N-terminal GST; dsDNA, one strand shown. Summed up:
as §1

Assay [17] deals with T12, ETV3 (Homo sapiens, UniProt P41162-2 1-143).
T12 sequence: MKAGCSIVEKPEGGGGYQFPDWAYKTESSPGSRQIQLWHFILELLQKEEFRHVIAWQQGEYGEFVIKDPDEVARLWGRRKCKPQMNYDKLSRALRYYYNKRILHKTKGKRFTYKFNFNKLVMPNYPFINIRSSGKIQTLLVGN
The note with it: protein: recombinant; tags: N-terminal GST; dsDNA, one strand shown. The method, boiled down:
as §1

For assay [18], the target named is ETV6 (Homo sapiens, UniProt P41212 1-452). The note with it: protein: recombinant; tags: N-terminal GST; dsDNA, one strand shown. The method, boiled down: as §1
Sequence of ETV6 (P41212 whole entry): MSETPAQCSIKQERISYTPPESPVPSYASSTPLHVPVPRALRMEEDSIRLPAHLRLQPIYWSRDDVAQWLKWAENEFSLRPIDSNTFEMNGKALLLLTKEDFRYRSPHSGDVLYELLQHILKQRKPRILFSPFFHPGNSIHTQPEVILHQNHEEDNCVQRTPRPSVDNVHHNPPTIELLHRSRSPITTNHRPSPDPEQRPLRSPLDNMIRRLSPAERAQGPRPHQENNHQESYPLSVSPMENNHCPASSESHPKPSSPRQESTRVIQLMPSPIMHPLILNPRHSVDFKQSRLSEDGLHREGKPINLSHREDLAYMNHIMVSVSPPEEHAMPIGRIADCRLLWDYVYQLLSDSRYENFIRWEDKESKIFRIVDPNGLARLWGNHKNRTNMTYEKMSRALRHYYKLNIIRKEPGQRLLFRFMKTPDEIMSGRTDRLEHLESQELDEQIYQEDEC

Sequence of ETV5 (P41161 whole entry): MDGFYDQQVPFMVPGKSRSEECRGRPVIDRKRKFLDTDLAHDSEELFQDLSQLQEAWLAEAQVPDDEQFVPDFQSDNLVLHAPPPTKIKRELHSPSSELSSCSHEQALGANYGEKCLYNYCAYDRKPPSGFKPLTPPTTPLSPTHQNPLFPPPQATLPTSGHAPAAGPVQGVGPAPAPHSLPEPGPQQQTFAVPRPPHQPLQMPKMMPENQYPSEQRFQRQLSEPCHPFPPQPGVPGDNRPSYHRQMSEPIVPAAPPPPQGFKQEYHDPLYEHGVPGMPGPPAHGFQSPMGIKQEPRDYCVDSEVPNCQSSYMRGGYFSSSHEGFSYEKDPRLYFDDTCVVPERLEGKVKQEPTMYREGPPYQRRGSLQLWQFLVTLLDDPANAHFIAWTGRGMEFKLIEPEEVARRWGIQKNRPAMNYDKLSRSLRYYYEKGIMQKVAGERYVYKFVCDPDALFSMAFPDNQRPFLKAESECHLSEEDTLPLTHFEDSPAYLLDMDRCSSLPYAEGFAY
Sequence of CRX (O43186 whole entry): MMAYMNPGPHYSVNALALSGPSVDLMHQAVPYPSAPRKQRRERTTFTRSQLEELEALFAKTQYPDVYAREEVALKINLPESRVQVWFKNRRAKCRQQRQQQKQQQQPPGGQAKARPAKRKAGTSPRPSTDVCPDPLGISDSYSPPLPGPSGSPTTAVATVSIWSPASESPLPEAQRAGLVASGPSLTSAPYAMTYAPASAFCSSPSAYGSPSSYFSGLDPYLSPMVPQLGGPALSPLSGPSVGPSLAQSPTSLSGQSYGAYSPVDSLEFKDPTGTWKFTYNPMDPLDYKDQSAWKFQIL
Sequence of HSF1 (Q00613 whole entry): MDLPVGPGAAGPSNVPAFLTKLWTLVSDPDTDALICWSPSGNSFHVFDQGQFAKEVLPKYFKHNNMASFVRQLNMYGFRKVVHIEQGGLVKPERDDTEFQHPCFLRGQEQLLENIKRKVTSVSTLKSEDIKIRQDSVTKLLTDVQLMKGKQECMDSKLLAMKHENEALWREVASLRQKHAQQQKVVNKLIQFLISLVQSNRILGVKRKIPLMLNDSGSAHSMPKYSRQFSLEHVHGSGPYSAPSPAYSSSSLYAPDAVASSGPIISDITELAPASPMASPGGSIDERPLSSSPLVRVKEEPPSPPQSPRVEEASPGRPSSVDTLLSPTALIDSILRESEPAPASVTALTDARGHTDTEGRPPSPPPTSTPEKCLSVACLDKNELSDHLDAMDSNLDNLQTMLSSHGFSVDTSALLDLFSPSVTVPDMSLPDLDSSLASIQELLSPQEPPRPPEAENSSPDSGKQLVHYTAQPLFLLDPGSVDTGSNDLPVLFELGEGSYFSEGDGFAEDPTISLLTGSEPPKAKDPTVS
Sequence of ETV1 (P50549 whole entry): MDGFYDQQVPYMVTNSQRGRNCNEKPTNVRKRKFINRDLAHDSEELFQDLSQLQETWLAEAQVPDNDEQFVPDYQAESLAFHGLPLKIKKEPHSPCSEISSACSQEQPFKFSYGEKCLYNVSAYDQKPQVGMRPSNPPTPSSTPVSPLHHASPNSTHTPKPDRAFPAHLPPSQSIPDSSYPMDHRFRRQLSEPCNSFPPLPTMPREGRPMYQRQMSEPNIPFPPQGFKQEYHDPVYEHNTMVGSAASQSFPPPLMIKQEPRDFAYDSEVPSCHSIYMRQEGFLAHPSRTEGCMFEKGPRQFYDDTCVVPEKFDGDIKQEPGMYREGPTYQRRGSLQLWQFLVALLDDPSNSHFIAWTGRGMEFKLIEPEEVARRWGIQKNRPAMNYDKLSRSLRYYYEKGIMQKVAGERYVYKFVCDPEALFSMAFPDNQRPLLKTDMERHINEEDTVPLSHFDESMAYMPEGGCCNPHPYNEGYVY
Sequence of ELF4 (Q99607 whole entry): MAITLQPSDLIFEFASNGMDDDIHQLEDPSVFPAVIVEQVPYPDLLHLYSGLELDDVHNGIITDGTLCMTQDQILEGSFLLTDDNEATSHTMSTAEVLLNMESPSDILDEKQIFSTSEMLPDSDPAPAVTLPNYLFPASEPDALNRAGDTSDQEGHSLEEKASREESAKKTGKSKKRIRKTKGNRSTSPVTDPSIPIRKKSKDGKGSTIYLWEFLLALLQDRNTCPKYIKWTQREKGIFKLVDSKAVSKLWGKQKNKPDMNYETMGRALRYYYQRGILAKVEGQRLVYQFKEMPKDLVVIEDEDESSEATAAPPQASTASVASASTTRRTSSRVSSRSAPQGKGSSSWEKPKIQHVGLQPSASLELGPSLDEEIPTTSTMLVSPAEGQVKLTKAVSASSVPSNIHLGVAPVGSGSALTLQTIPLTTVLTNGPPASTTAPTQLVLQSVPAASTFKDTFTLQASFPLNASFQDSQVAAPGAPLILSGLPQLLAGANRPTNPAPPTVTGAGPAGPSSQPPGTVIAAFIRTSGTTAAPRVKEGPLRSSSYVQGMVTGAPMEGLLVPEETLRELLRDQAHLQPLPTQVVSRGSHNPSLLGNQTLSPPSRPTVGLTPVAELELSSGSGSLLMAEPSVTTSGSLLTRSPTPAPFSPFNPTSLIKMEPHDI

Take AATGAG: the binding signal is 1.14 fold enrichment (6-mer frequency, TF over GST control) in [1]; 1.17 fold enrichment (6-mer frequency, TF over GST control) in [2]; 1.05 fold enrichment (6-mer frequency, TF over GST control) in [3]; 1.31 fold enrichment (6-mer frequency, TF over GST control) in assay [4]; 1.14 fold enrichment (6-mer frequency, TF over GST control) in assay [5]; 1.14 fold enrichment (6-mer frequency, TF over GST control) in [6]. The binding signal in assay [7] is 1.46 fold enrichment (6-mer frequency, TF over GST control); in assay [8] it was 1.25 fold enrichment (6-mer frequency, TF over GST control); in [9], 1.08 fold enrichment (6-mer frequency, TF over GST control); in assay [10] it was 1.21 fold enrichment (6-mer frequency, TF over GST control); in [11], 1.2 fold enrichment (6-mer frequency, TF over GST control); in assay [12], 1.1 fold enrichment (6-mer frequency, TF over GST control). Further, the binding signal was 1.2 fold enrichment (6-mer frequency, TF over GST control) in assay [13]; 1.01 fold enrichment (6-mer frequency, TF over GST control) in assay [14]; 1.15 fold enrichment (6-mer frequency, TF over GST control) in assay [15]; 1.17 fold enrichment (6-mer frequency, TF over GST control) in assay [16]; 1.13 fold enrichment (6-mer frequency, TF over GST control) in assay [17]; 1.32 fold enrichment (6-mer frequency, TF over GST control) in assay [18].
